About 2,000 (36%) of roughly 5,500 compounds were called active. Inconclusive results (about 18%) are left out. No stated cut-off is given here; in the data, active means normalized growth mostly below about 0.91 (no sharp cut-off); inconclusive means no clear call, values can overlap the other calls; inactive means mostly above about 0.92. Some of the results follow.
Test: chemical genetic growth profiling, strain panel (AID 1159580);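 further: tested at 20 µM; growth read once vehicle control cultures reached saturation at 30 °C; 1 = growth at the plate median or of vehicle wells; lower values mean less growth of the strain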
Conditions: growth OD

Measured: normalized growth

CC(=O)O[C@H]1CC[C@@]2(C)C(C[C@@H](OC(C)=O)[C@]3(C)C2CC[C@@]2(C)[C@H](c4ccoc4)OC(=O)[C@H]4O[C@]423)C1(C)C (stereo partly drawn)
active: S. cerevisiae deletion strains, locus YKL009W, strain mrt4, hits give low values 1.47 [resistant]
inactive: S. cerevisiae deletion strains, locus YJL187C, strain SWE1, hits give low values 1 | S. cerevisiae deletion strains, locus YJR066W, strain TOR1, hits give low values 0.997 | S. cerevisiae deletion strains, locus YKL068W, hits give low values 1 | S. cerevisiae deletion strains, locus YKL085W, strain MDH1 (second series), hits give low values 1.04 | S. cerevisiae deletion strains, locus YKL085W, strain MDH1, hits give low values 1.04 | S. cerevisiae deletion strains, locus YKL160W, strain elf1, hits give low values 1.02 | S. cerevisiae deletion strains, locus YKL190W, strain CNB1, hits give low values 1 | S. cerevisiae deletion strains, locus YKR001C, strain vps1, hits give low values 1 | S. cerevisiae deletion strains, locus YKR026C, strain gcn3, hits give low values 0.971 | S. cerevisiae deletion strains, locus YKR091W, strain srl3, hits give low values 0.991 | S. cerevisiae deletion strains, locus YLL001W, strain dnm1, hits give low values 0.988 | S. cerevisiae deletion strains, locus YLL026W, hits give low values 0.995 | S. cerevisiae deletion strains, locus YLL041C, strain sdh2, hits give low values 0.987 | S. cerevisiae deletion strains, locus YLR027C, strain aat2, hits give low values 1 | S. cerevisiae deletion strains, locus YLR039C, strain RIC1, hits give low values 1.01 | S. cerevisiae deletion strains, locus YLR058C, strain SHM2, hits give low values 1.01 | S. cerevisiae deletion strains, locus YLR102C, strain apc9, hits give low values 1.02 | S. cerevisiae deletion strains, locus YLR113W, strain HOG1, hits give low values 0.991 | S. cerevisiae deletion strains, locus YLR221C, strain rsa3, hits give low values 1.01 | S. cerevisiae deletion strains, locus YLR258W, strain gsy2, hits give low values 0.994 | S. cerevisiae deletion strains, locus YLR262C, strain YPT6 (second series), hits give low values 1.05 | S. cerevisiae deletion strains, locus YLR262C, strain YPT6, hits give low values 1.1 | S. cerevisiae deletion strains, locus YLR268W, strain sec22, hits give low values 0.999 | S. cerevisiae deletion strains, locus YLR320W, strain mms22, hits give low values 1.01 | S. cerevisiae deletion strains, locus YLR330W, strain CHS5, hits give low values 1.01 | S. cerevisiae deletion strains, locus YLR342W, strain FKS1, hits give low values 0.994 | S. cerevisiae deletion strains, locus YLR357W, strain rsc2, hits give low values 0.951 | S. cerevisiae deletion strains, locus YLR370C, strain arc18, hits give low values 0.996 | S. cerevisiae deletion strains, locus YLR371W, strain rom2, hits give low values 1.01 | S. cerevisiae deletion strains, locus YLR384C, strain iki3, hits give low values 1 | S. cerevisiae deletion strains, locus YLR418C, strain cdc73, hits give low values 1.06 | S. cerevisiae deletion strains, locus YML016C, strain PPZ1, hits give low values 1.02 | S. cerevisiae deletion strains, locus YML032C, strain rad52, hits give low values 1.01 | S. cerevisiae deletion strains, locus YML120C, strain ndi1, hits give low values 0.989 | S. cerevisiae deletion strains, locus YML124C, strain tub3, hits give low values 1.01 | S. cerevisiae deletion strains, locus YMR058W, strain fet3, hits give low values 1 | S. cerevisiae deletion strains, locus YMR078C, strain ctf18, hits give low values 1.02 | S. cerevisiae deletion strains, locus YMR125W, strain sto1, hits give low values 0.99 | S. cerevisiae deletion strains, locus YMR129W, hits give low values 0.996 | S. cerevisiae deletion strains, locus YMR205C, strain PFK2, hits give low values 0.968 | S. cerevisiae deletion strains, locus YMR223W, strain ubp8, hits give low values 1.03 | S. cerevisiae deletion strains, locus YMR231W, strain pep5, hits give low values 0.994 | S. cerevisiae deletion strains, locus YMR263W, strain SAP30, hits give low values 1.02 | S. cerevisiae deletion strains, locus YMR307W, strain GAS1, hits give low values 0.994 | S. cerevisiae deletion strains, locus YNL067W, strain RPL9B, hits give low values 1.05 | S. cerevisiae deletion strains, locus YNL071W, strain lat1, hits give low values 1 | S. cerevisiae deletion strains, locus YNL183C, strain NPR1, hits give low values 1 | S. cerevisiae deletion strains, locus YNL209W, strain ssb2, hits give low values 1 | S. cerevisiae deletion strains, locus YNL233W, strain BNI4, hits give low values 1.05 | S. cerevisiae deletion strains, locus YNL248C, strain rpa49, hits give low values 1.01 | S. cerevisiae deletion strains, locus YNL250W, strain rad50, hits give low values 1.05 | S. cerevisiae deletion strains, locus YNL271C, strain bni1, hits give low values 1.02 | S. cerevisiae deletion strains, locus YNL298W, strain CLA4, hits give low values 1.01 | S. cerevisiae deletion strains, locus YNL307C, strain MCK1, hits give low values 1.02 | S. cerevisiae deletion strains, locus YNL322C, strain KRE1 (second series), hits give low values 0.997 | S. cerevisiae deletion strains, locus YNR049C, strain mso1, hits give low values 0.985 | S. cerevisiae deletion strains, locus YNR052C, strain pop2, hits give low values 1.03 | S. cerevisiae deletion strains, locus YOL006C, strain TOP1, hits give low values 1.04 | S. cerevisiae deletion strains, locus YOL012C, strain htz1 0.707 | S. cerevisiae deletion strains, locus YOL147C, strain pex11, hits give low values 1.01 | S. cerevisiae deletion strains, locus YOR001W, strain rrp6, hits give low values 1.02 | S. cerevisiae deletion strains, locus YOR061W, strain CKA2, hits give low values 1 | S. cerevisiae deletion strains, locus YOR069W, strain VPS5, hits give low values 1.01 | S. cerevisiae deletion strains, locus YOR070C, strain gyp1, hits give low values 0.997 | S. cerevisiae deletion strains, locus YOR080W, strain dia2, hits give low values 0.996 | S. cerevisiae deletion strains, locus YOR083W, strain WHI5, hits give low values 1.03 | S. cerevisiae deletion strains, locus YOR106W, strain vam3, hits give low values 1.03 | S. cerevisiae deletion strains, locus YOR136W, strain idh2, hits give low values 1.02 | S. cerevisiae deletion strains, locus YOR144C, strain elg1, hits give low values 1.01 | S. cerevisiae deletion strains, locus YOR184W, strain ser1, hits give low values 1 | S. cerevisiae deletion strains, locus YOR231W, strain MKK1, hits give low values 1.02 | S. cerevisiae deletion strains, locus YOR265W, strain rbl2, hits give low values 1 | S. cerevisiae deletion strains, locus YOR270C, strain vph1, hits give low values 1.01 | S. cerevisiae deletion strains, locus YOR290C, strain snf2, hits give low values 0.942 | S. cerevisiae deletion strains, locus YOR316C, strain cot1, hits give low values 1.01 | S. cerevisiae deletion strains, locus YPL051W, strain arl3, hits give low values 1.03 | S. cerevisiae deletion strains, locus YPL078C, strain atp4, hits give low values 1.02 | S. cerevisiae deletion strains, locus YPL106C, strain sse1, hits give low values 0.981 | S. cerevisiae deletion strains, locus YPL240C, strain hsp82, hits give low values 1 | S. cerevisiae deletion strains, locus YPL241C, strain CIN2, hits give low values 1 | S. cerevisiae deletion strains, locus YPL256C, strain CLN2, hits give low values 1.05 | S. cerevisiae deletion strains, locus YPR119W, strain clb2, hits give low values 1.01 | S. cerevisiae deletion strains, locus YPR141C, strain kar3, hits give low values 1.02 | S. cerevisiae deletion strains, locus YPR163C, strain tif3, hits give low values 1.02 | S. cerevisiae deletion strains, locus YPR167C, strain met16, hits give low values 1.01 | S. cerevisiae deletion strains, strain wtn01, hits give low values 1.02 | S. cerevisiae strains, strain wild type, hits give low values 1.02

— PubChem BioAssay AID1159580 (chemical genetic matrix, 2015)
